Records with an inconclusive call do not appear. Activity calls are given as the source filed them. Calls come from the whole dose curve.
Experiments:
[1] = molecular target: Acetylcholinesterase (Homo sapiens) (UniProt P22303); test: Acetylcholinesterase (AChE) small molecule antagonists: colormetric cell-based qHTS assay (AID 1347395); conditions: SH-SY5Y cells AChE activity, colorimetric (Ellman); series mostly up to 115 µM; note: nearly all actives have a fitted effect of over 30% in size
Outline: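 Colorimetric readout: DTNB quantifies thiocholine from acetylthiocholine hydrolysed by endogenous AChE of SH-SY5Y cells (2,000/well, plated overnight). Compound pretreatment 30 min, substrate incubation 90 min, both 37 C.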

[2] = molecular target: Acetylcholinesterase (Homo sapiens) (UniProt P22303); test: Acetylcholinesterase (AChE) small molecule antagonists: enzyme-based qHTS assay (AID 1347397); conditions: Potency: AChE enzyme activity inhibition; outcome: AChE enzyme activity inhibition; series mostly up to 115 µM; note: nearly all actives have a fitted effect of over 55% in size
Outline: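 Colorimetric DTNB read-out of thiocholine released from acetylthiocholine by recombinant human AChE (50 mU/mL as dispensed). Compounds were preincubated 30 min at RT before substrate/DTNB addition, with a 10 min RT reaction.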

[3] = molecular target: Acetylcholinesterase (Homo sapiens) (UniProt P22303); test: Acetylcholinesterase (AChE) small molecule antagonists: fluorescence cell-based qHTS assay (AID 1347398); conditions: SH-SY5Y cells; Potency: AChE activity; outcome: AChE activity; series mostly up to 115 µM; note: nearly all actives have a fitted effect of over 50% in size
Outline: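 SH-SY5Y, 2,000 cells/well, attached overnight; cmpd 30 min 37 C; acetylthiocholine/Thiolite Green cocktail 40 min RT; fluorescence Ex/Em 490/520 nm.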

[4] = molecular target: Acetylcholinesterase (Homo sapiens) (UniProt P22303); test: Acetylcholinesterase (AChE) small molecule antagonists: enzyme-based qHTS assay with human liver microsomes (AID 1347399); conditions: Potency: qHTS inhibition; outcome: qHTS inhibition; series mostly up to 115 µM; note: nearly all actives have a fitted effect of over 60% in size
Outline: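 Recombinant human AChE (50 mU/mL in the enzyme mix) and human liver microsomes (0.25 mg/mL final) were preincubated with compound and NADPH (0.25 mg/mL final) for 30 min at 37 C. Acetylthiocholine/DTNB was then added; thiocholine was read colorimetrically after 10 min at room temperature.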
% is set by controls: 0 for no effect and ±100 for the full control effect.

Chain of Acetylcholinesterase (Homo sapiens) (P22303 whole entry, looked up): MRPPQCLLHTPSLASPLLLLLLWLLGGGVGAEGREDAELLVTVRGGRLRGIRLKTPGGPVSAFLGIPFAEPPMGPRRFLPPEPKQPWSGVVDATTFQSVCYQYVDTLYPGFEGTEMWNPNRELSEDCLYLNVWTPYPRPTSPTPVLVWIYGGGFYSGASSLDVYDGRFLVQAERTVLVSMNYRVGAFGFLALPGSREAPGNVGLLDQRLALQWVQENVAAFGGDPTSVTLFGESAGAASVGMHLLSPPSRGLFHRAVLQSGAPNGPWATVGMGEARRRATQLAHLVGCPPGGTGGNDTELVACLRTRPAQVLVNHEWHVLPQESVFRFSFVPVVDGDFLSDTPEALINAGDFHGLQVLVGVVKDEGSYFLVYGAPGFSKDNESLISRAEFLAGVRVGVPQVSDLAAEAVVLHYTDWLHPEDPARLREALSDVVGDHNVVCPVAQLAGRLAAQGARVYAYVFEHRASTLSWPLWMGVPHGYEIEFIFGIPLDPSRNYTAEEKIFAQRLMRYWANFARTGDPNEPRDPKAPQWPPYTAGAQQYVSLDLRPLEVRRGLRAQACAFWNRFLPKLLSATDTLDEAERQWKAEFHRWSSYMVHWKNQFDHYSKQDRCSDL

C=C1CC[C@H]2O[C@]2(C)CC[C@@H]2[C@@H]1CC2(C)C
inactive: Potency [1] | Potency [2] | Potency [3] | Potency [4]

CCC(CO)(CO)[N+](=O)[O-]
inactive: Potency [1] | Potency [2] | Potency [3] | Potency [4]

NC(Cc1ccc(Cl)cc1)C(=O)O (stereo unspecified)
inactive: activity, negative = inhibition [1] 1.17% [at 0.435 µM] | activity change, negative = inhibition [2] 0.0464% [at 0.435 µM] | activity change, negative = inhibition [3] 9.18% [at 0.439 µM] | activity change, negative = inhibition [4] -1.76% [at 0.435 µM]

C=CC(C)(CCC=C(C)C)OC(=O)C(C)C (stereo unspecified)
inactive: Potency [1] | Potency [2] | Potency [3] | Potency [4]

c1ccc(CNCc2ccccc2)cc1
inactive: Potency [1] | Potency [2] | Potency [3] | Potency [4]

CCC(CC)CO
inactive: Potency [1] | Potency [2] | Potency [3] | Potency [4]

CCOC(=O)CC(=O)C(=O)OCC
inactive: Potency [1] | Potency [2] | Potency [3] | Potency [4]

CCCCNCCCC
inactive: Potency [1] | Potency [2] | Potency [3] | Potency [4]

O=C1CCCCCO1
inactive: Potency [1] | Potency [2] | Potency [3] | Potency [4]

CC(C)CCCC(C)CC=O (stereo unspecified)
inactive: Potency [1] | Potency [2] | Potency [3] | Potency [4]

CC(C)Nc1nc(N)nc(Cl)n1
inactive: Potency [1] | Potency [2] | Potency [3] | Potency [4]

COc1c(Br)cc(Br)c(C)c1Br
inactive: Potency [1] | Potency [2] | Potency [3] | Potency [4]

CC/C=C\CCOC(C)=O
inactive: Potency [1] | Potency [2] | Potency [3] | Potency [4]

O=C1OC(OC(=O)c2cccnc2Nc2cccc(C(F)(F)F)c2)c2ccccc21 (stereo unspecified)
inactive: Potency [1] | Potency [2] | Potency [3] | Potency [4]

Clc1nc2ccccc2nc1Cl
inactive: Potency [1] | Potency [2] | Potency [3] | Potency [4]

c1ccc(-c2nc3ccccc3[nH]2)cc1
inactive: Potency [1] | Potency [2] | Potency [3] | Potency [4]

COc1cccc(OC)c1
inactive: Potency [1] | Potency [2] | Potency [3] | Potency [4]

CC[C@@H]1C[C@H](N(Cc2cc(C(F)(F)F)cc(C(F)(F)F)c2)C(C)=O)c2cc(C(F)(F)F)ccc2N1C(=O)OC(C)C
inactive: Potency [1] | Potency [2] | Potency [3] | Potency [4]

CCCCCCCCCCCCCCCC
inactive: Potency [1] | Potency [2] | Potency [3] | Potency [4]

CC(C)CCCCCCOC(=O)CCCCC(=O)OCCCCCCC(C)C
inactive: Potency [1] | Potency [2] | Potency [3] | Potency [4]

CCCCCCCCc1ccc(Nc2ccc(CCCCCCCC)cc2)cc1
inactive: Potency [1] | Potency [2] | Potency [3] | Potency [4]

CC[C@@]1(O)C(=O)OCc2c1cc1n(c2=O)Cc2c-1nc1ccccc1c2/C=N/OC(C)(C)C
inactive: Potency [1] | Potency [2] | Potency [3] | Potency [4]

O=[N+]([O-])c1ccc(F)c(Cl)c1
inactive: Potency [1] | Potency [2] | Potency [3] | Potency [4]

O=C(O)COc1ccc2ccccc2c1
inactive: Potency [1] | Potency [2] | Potency [3] | Potency [4]

CCOCC(C)O (stereo unspecified)
inactive: Potency [1] | Potency [2] | Potency [3] | Potency [4]

C=CCON/C(CCC)=C1\C(=O)CC(C)(C)C(C(=O)OC)=C1O
inactive: Potency [1] | Potency [2] | Potency [3] | Potency [4]

CCCCCOC(=O)c1ccc(O)cc1
inactive: Potency [1] | Potency [2] | Potency [3] | Potency [4]

C[C@H](N)C(=O)N[C@@H](C)C(=O)NC1[C@H]2CN(c3nc4c(cc3F)c(=O)c(C(=O)O)cn4-c3ccc(F)cc3F)C[C@@H]12 (stereo partly specified)
inactive: outcome [1] | outcome [2] | outcome [3] | outcome [4]

NC(=O)c1cc[n+](CC2=C(C(=O)[O-])N3C(=O)[C@@H](NC(=O)Cc4cccs4)[C@H]3SC2)cc1
inactive: Potency [1] | Potency [2] | Potency [3] | Potency [4]

CC(=O)OC(C)(C)Cc1ccccc1
inactive: Potency [1] | Potency [2] | Potency [3] | Potency [4]

CCc1cccc(CC)c1NC(=O)CN(CC(=O)O)CC(=O)O
inactive: Potency [1] | Potency [2] | Potency [3] | Potency [4]

C=C(C)c1ccccc1
inactive: Potency [1] | Potency [2] | Potency [3] | Potency [4]

Cc1ccc(OC(=O)c2ccccc2O)cc1
inactive: Potency [1] | Potency [2] | Potency [3] | Potency [4]

COc1ccccc1NC(=O)c1cc2ccccc2cc1O
inactive: Potency [1] | Potency [2] | Potency [3] | Potency [4]

C=C(C)CS(=O)(=O)O
inactive: Potency [1] | Potency [2] | Potency [3] | Potency [4]

CCCCCCCCCCCCN1CCOCC1
inactive: Potency [1] | Potency [2] | Potency [3] | Potency [4]

Cc1ccc(-c2ccccc2)cc1
inactive: Potency [1] | Potency [2] | Potency [3] | Potency [4]

COc1ccc(/C=C/c2cc(OC)cc(=O)o2)cc1
inactive: Potency [1] | Potency [2] | Potency [3] | Potency [4]

O=C(Nc1ccc([N+](=O)[O-])cc1)Nc1ccc([N+](=O)[O-])cc1
inactive: Potency [1] | Potency [2] | Potency [3] | Potency [4]

Reference: PubChem BioAssay (Tox21)
